The supplement of paper PMC7156485

Columns and labels:
Conditions in all cases: concentration: 10 µM; 24 h
HCC1569 [1] = assay: cell number relative to DMSO (% of DMSO); higher = more cells (less growth inhibition / toxicity)
Method in brief: (§1)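 Treatment: HCC1569 and TDF cells, 800 per well in 384-well plates with RPMI and 10% FBS, were given compounds at 10 µM for 24 h at 37 °C, in triplicate. Readout: after 3.7% formaldehyde fixation, cells were stained with a rabbit anti-H1.0 antibody, an AlexaFluor 647 secondary and DAPI. Reported values are H1.0 nuclear intensity or cell number as percent of the plate control, taken as the median of replicates, with positional smoothing for HCC1569.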

TDF [2] = assay: as above
Method in brief: as §1

TDF [3] = assay: H1.0 immunofluorescence intensity relative to DMSO (% of DMSO); higher = stronger H1.0 induction, active = 120 or more
Method in brief: as §1

HCC1569 [4] = assay: H1.0 immunofluorescence intensity relative to DMSO (% of DMSO); higher = stronger H1.0 induction, active = 140 or more
Method in brief: as §1
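For H1.0 immunofluorescence intensity relative to DMSO in this document: TDF is a line of transformed human dermal fibroblasts of mesenchymal origin.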
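For cell number relative to DMSO in this document: TDF denotes transformed human dermal fibroblasts of mesenchymal origin.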

Row | SMILES | cell number (HCC1569 [1]) | cell number (TDF [2]) | H1.0 immunofluorescence intensity (TDF [3]) | H1.0 immunofluorescence intensity (HCC1569 [4])
1 | Oc1ccc(-c2c(-c3ccccc3)nn3c(C(F)(F)F)cc(C(F)(F)F)nc23)cc1 | 67.9 | 12.4 | 154 (active) | 143 (active)
2 | CC(C)Cc1ccc(C(C)C(=O)O)cc1 (stereo not drawn) [S(+)-Ibuprofen] | 103 | 108 | 96 (inactive) | 90.5 (inactive)
3 | CCCCCCCCCCCCCCCCCC(=O)NCC(COP(=O)([O-])OCC[N+](C)(C)C)OC (racemic) [rac-2-Methoxy-3-octadecanamido-1-propylphosphocholine] | 101 | 84.5 | 95.2 (inactive) | 101 (inactive)
4 | COc1ccc(C2CC(=O)c3c(O)cc(OC4OC(COC5OC(C)C(O)C(O)C5O)C(O)C(O)C4O)cc3O2)cc1O (configuration not stated) [Hesperidine] | 107 | 102 | 93.2 (inactive) | 84.8 (inactive)
5 | O=c1cc(-c2ccc(O)c(O)c2)oc2cc(O)c(C3OC(CO)C(O)C(O)C3O)c(O)c12 (configuration not stated) [Homoorientin] | 101 | 96.2 | 100 (inactive) | 90.4 (inactive)
6 | CC(C)N(CCC(=O)c1ccc2ccccc2c1)Cc1ccccc1.Cl | 96.2 | 92.5 | 102 (inactive) | 119 (inactive)
7 | CC12CCC(=O)C=C1CCC1C2C(O)CC2(C)C1CCC2(O)C(=O)COC(=O)CCC(=O)[O-].[Na+] (configuration not stated) [Hydrocortisone 21-hemisuccinate sodium] | 99.5 | 99.5 | 82.6 (inactive) | 125 (inactive)
8 | CC1OC(OC2C(Oc3cc(O)c4c(=O)cc(-c5ccc(O)cc5)oc4c3)OC(CO)C(O)C2O)C(O)C(O)C1O (configuration not stated) [Rhoifolin] | 102 | 112 | 88.4 (inactive) | 89.9 (inactive)
